Laboratory results: PubChem BioAssay AID602410 (Johns Hopkins Ion Channel Center, 2012)
Screen size: about 340,000 compounds; about 2,800 (0.82%) were called active.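 How the source made its calls: active means B-score under library mean minus 4 SD, starting fluorescence ratio at most library mean plus 5 SD; inactive means the rest.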 The list comes from a sample in which actives are over-represented; it also holds similar structures and randomly drawn compounds.

Each compound was assayed against Potassium channel subfamily K member 3 (Homo sapiens) (UniProt O14649) (assay: blockers of TASK1 two-pore potassium channel – CHO cells, FluxOR thallium flux, B-score, primary screen (AID 602410;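 on B-score: more negative B-score means stronger inhibition of thallium flux through KCNK3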)). Settings: CHO-KCNK3 thallium flux, FluxOR fluorescence, at 10 µM; stronger effect = lower value.
Potassium channel subfamily K member 3 (Homo sapiens), sequence (O14649 whole entry, looked up): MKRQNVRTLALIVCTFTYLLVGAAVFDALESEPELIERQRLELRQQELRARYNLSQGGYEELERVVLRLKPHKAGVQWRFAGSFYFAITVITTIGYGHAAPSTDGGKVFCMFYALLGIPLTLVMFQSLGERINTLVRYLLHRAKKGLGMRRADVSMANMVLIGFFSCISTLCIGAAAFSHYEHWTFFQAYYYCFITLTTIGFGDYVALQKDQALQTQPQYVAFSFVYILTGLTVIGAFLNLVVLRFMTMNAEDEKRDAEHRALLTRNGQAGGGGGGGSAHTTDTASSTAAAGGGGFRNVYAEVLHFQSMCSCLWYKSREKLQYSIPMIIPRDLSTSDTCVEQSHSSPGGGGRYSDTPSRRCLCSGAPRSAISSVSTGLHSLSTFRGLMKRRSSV

B-score, active:
COc1ccc(CN(C)C(=O)c2cc(-c3ccc(C)cc3C)nc3ccccc23)c(OC)c1OC -12.7
CCN(CC)CCN(C(=O)c1cc(Cl)sc1Cl)c1nc2cc3c(cc2s1)OCO3 -8.98
N#Cc1cccc(NC(=O)COC(=O)c2ccccc2C(=O)c2ccc(Cl)c([N+](=O)[O-])c2)c1 -11.8
c1ccc(C(c2ccccc2)N2CCN(Cc3nnnn3C3CCCCC3)CC2)cc1 -10.8
COc1cccc(C(=O)NCCSc2ccc(Br)cc2)c1 -8.94
O=C(Cc1ccc(S(=O)(=O)N2CCOCC2)s1)Nc1ccc(Br)c(C(F)(F)F)c1 -9.72
C=CCSc1nnc(N2C(=O)C(O)=C(C(=O)c3ccco3)C2c2ccc(F)cc2)s1 (stereo not drawn) -10.6
CN(CCC(=O)Nc1cc(S(=O)(=O)N(C)C)ccc1Cl)CC(=O)Nc1ccc(F)cc1 -16.6
COc1ccccc1C(c1nnnn1C(C)(C)C)N1CCN(Cc2ccccc2)CC1 (stereo not drawn) -8.94
CN1CCc2ccccc2C1Cc1ccccc1NC(=O)c1sc2ccccc2c1Cl (stereo not drawn) -9.31
C=CCN(C(=O)c1cc(C)cc(C)c1)C1(C(=O)Nc2ccccc2)CCN(C(C)C)CC1 -9.18
Cc1cc(C=O)c(C)n1-c1ccc(NC2CCCCC2)c([N+](=O)[O-])c1 -13.4
COC(=O)c1ccc(COC(=O)C2CCN(S(=O)(=O)c3c(Cl)cccc3Cl)CC2)o1 -10.8

B-score, inactive:
Cc1ccccc1C(OCC(O)CN1CCCCC1CCO)c1ccccc1 (stereo not drawn)
Cc1ccc(NC(=O)CCC(=O)N2CCC(c3ccccc3)=N2)cc1S(=O)(=O)N1CCCCC1
CCC(C)Sc1nc2c(c(=O)[nH]c(=O)n2C)n1CC(O)COc1cccc2ccccc12 (stereo not drawn)
NS(=O)(=O)c1ccc(CCNC(=O)COC(=O)COc2cccc(C(F)(F)F)c2)cc1
COc1ccc(S(=O)(=O)N(C)CC(=O)NCCCN2CCOCC2)cc1Cl
COC(=O)c1ccc(CNC(=O)C2CCC(=O)N(Cc3ccccn3)C2)cc1 (stereo not drawn)
O=C1CCC[C@@H]2CC(N3CCCCC3)C[C@@H]3CCN1[C@H]23 (stereo partly drawn)
Cc1ccc2nc(NC(=O)C3CSC4(C)CCC(=O)N34)sc2c1 (stereo not drawn)
Cc1ccc(Cl)cc1NC(=O)CN1CCN(S(=O)(=O)N2CCOCC2)CC1
Cc1nn(CC(=O)Nc2ccc(N(C)C)cc2)c(C)c1[N+](=O)[O-]
Cc1nn(C)c(Oc2ccc(Cl)cc2)c1C=O
O=C(O)C(CCc1ccccn1)c1ccccc1 (stereo not drawn)
CCOc1ccccc1NC(=O)c1cc(S(=O)(=O)N2CCC3(CC2)OCCO3)ccc1F
Cc1ccc(NC(=O)COc2ccc(/C=N\NC(=O)c3cccnc3)cc2)cc1C
Cc1ccc(C(=O)OCC(=O)NC(=O)Cc2ccccc2)c(O)c1
CC(Nc1nc(N2CCOCC2)nc2ccccc12)c1ccccc1 (stereo not drawn)
COC(=O)c1ccc(-n2cnc3ccccc32)nc1
COc1ccccc1OCc1nnc(SCC(N)=O)n1-c1ccccc1
CCOc1ccc(C(C)=O)cc1COC(=O)c1cnc(Cl)c(Cl)c1
Cc1ccc2nc(COc3ccc(N(C)S(=O)(=O)c4ccccc4)cc3)cc(=O)n2c1
CCOc1ccc(OCC)c(NC(=O)C(NS(=O)(=O)c2ccc3c(c2)oc(=O)n3C)C(C)C)c1 (stereo not drawn)
CN(c1ccccc1)S(=O)(=O)c1cccc(NC(=O)Cc2c(F)cccc2Cl)c1
O=C(Cc1ccc(S(=O)(=O)N2CCOCC2)s1)NCCOc1ccccc1F
COc1ccccc1C(=O)Nc1ccccc1C(=O)Nc1ccccc1
CC(NCC(=O)Nc1cc(Cl)cc(Cl)c1)c1ccccc1 (stereo not drawn)
CC(=O)C1=C(C)NC(C)=C(C(C)=O)C1c1cn(-c2ccccc2)nc1-c1cccs1
O=C(COC(=O)/C=C/c1ccc(S(=O)(=O)N2CCCCCC2)cc1)NCc1ccccc1Cl
COc1ccc(C2NCCCC2c2ccccc2)cc1 (stereo not drawn)
NC(=S)Nc1c(Cl)cccc1Cl
O=C(c1cccc(S(=O)(=O)Nc2ccccc2Cl)c1)N1CCN(C(=O)c2ccco2)CC1
O=[N+]([O-])c1cccc(C=NN=Cc2ccccc2O)c1
CCN(CC(=O)Nc1cc(Cl)ccc1C)C(=O)Cn1c(=O)cnc2ccccc21
COc1cc(CNCc2ccc(OC)c3ccccc23)cc(OC)c1OC
CN1CCN(CCCNC(=O)c2ccc(/C=C3\Oc4ccccc4N(Cc4ccc(Cl)cc4)C3=O)cc2)CC1
O=C(c1cc(-c2ccc(O)cc2)on1)N1CCOCC1
C=CCOc1cccc(C2C(C(=O)c3ccc(C)o3)=C(O)C(=O)N2c2nnc(C)s2)c1 (stereo not drawn)
CCCC(=O)Nc1cccc(NC(=S)NC(=O)C(C)Oc2ccc(Cl)cc2Cl)c1 (stereo not drawn)
Cc1ccc(SCC(=O)Nc2nncs2)cc1
COc1ccc(C(c2nnnn2C2CCCCC2)N2CCN(c3ccccc3F)CC2)cc1 (stereo not drawn)
O=C(c1ccccc1F)N(Cc1ccccc1)Cc1ccccc1
COC(=O)c1cccc(-n2[nH]nnc2=S)c1
CN(C)CCCN1C(=O)CSC1c1ccc([N+](=O)[O-])cc1 (stereo not drawn)
CSc1nsc(NC(=O)Nc2ccccc2)n1
COc1ccccc1N1CCN(c2ccc([N+](=O)[O-])nc2)CC1
Cc1cc([N+](=O)[O-])ccc1NC1CCCC1
CN(CC(=O)Nc1ccc(S(=O)(=O)N2CCCC2)cc1)Cc1ccc(Cl)c(Cl)c1
O=C(c1cc2ccccc2o1)N1CCN(c2cccc(C(F)(F)F)c2)CC1
COc1ccccc1N1CCN(/N=C/c2ccc(O)cc2O)CC1
O=C(NCC(=O)N1CCCCCCC1)c1ccccc1Cl
O=C(CNS(=O)(=O)c1ccccc1)NCC(=O)OCc1ccccc1F
COC(=O)CCC(=O)N1CCCC(CO)(Cc2ccccc2)C1 (stereo not drawn)
C=CCn1c(SCc2cc(C(=O)OC)c(C)o2)nnc1-c1ccncc1
CCC(C)(C)NC(=O)c1cc([N+](=O)[O-])ccc1N1CCCCC1
Cc1ccccc1NC(=O)CSc1nc2ccc(Nc3nc(N4CCOCC4)nc(N4CCOCC4)n3)cc2s1
N#Cc1c(NC(=O)CSc2nc3ccccc3c(=O)n2Cc2ccco2)sc2c1CCCC2
